Source: the supplement of paper PMC11732987, “Enantioselective OTUD7B fragment discovery through chemoproteomics screening and high-throughput optimisation” (Communications Chemistry, 2025)

Columns and labels:
Assay in all cases: log2 ratio of Biotin-Ahx-Ub-VS probe labelling (fragment/DMSO); higher = less target engagement (more negative = stronger competition), active = hit call of the paper (q ≤ 0.05, log2 ratio ≤ -1)
Settings in all cases: compound concentration: 200 uM; treatment time: 3 h
USP19 = molecular target: T1, USP19 (UniProt O94966)
T1 sequence (whole entry): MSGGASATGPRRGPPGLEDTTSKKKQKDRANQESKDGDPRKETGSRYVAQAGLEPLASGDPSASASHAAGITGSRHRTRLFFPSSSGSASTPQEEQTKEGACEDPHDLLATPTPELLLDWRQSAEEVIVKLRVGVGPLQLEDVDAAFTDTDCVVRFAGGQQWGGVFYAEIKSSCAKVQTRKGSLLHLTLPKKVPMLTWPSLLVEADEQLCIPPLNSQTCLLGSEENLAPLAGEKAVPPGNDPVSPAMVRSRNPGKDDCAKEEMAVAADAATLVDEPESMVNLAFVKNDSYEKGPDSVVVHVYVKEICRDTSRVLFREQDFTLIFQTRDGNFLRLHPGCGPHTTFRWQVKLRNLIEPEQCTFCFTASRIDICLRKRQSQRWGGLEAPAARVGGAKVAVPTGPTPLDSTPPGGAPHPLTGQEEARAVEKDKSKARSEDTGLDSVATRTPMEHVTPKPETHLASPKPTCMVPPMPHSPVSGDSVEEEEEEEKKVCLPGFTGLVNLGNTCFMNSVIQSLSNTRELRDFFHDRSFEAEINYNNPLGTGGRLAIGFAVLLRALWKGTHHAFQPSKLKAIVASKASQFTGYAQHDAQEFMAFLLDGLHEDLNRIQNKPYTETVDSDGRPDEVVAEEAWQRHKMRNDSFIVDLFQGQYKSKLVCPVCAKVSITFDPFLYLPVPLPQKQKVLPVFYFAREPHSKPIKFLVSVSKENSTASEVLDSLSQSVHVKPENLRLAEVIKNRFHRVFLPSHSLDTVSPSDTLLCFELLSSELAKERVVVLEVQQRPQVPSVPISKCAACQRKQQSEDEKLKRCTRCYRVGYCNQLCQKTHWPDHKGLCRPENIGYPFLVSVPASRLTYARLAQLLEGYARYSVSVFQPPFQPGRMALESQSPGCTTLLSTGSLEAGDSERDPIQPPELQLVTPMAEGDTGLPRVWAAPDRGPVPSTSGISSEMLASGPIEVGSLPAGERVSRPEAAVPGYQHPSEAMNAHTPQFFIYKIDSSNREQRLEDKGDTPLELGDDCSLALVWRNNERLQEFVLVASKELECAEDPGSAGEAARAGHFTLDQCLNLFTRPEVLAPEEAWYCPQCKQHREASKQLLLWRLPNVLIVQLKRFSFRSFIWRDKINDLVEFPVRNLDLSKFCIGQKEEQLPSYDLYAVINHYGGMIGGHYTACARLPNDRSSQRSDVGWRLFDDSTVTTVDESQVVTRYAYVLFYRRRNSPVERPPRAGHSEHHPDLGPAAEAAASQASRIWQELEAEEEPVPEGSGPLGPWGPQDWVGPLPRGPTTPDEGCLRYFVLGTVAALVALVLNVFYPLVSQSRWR
Summary of the method: (§1)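 HEK293T lysate in Tris/CHAPS/IGEPAL buffer with protease inhibitors (495 µg per sample) was given fragment at 200 µM or vehicle for 3 h, in triplicate. It then received Biotin-Ahx-Ub-VS at 0.5 µM final for 1 h. Labelled DUBs were NeutrAvidin-enriched, digested with LysC and trypsin, and run by diaPASEF LC-MS/MS. Values are average log2 fragment/vehicle ratios by unpaired t-test on global-median-normalised Spectronaut quantities of proteins with ≥2 unique peptides.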

USP22 = molecular target: T2, USP22 (UniProt Q9UPT9)
T2 sequence (whole entry): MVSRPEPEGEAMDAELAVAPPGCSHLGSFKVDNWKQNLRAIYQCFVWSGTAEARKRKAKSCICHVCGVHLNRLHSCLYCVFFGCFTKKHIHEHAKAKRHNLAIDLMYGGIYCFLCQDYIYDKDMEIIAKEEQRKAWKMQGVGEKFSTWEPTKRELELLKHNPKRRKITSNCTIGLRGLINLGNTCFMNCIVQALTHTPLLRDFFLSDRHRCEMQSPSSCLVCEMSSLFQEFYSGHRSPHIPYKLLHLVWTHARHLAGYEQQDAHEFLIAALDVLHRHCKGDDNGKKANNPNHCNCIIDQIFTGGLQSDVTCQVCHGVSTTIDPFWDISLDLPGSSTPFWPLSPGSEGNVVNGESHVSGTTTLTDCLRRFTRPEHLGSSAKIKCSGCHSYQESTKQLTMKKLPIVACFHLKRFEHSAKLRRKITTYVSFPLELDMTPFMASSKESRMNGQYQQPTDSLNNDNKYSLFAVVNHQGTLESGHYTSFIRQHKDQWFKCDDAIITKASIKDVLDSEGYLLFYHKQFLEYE
Summary of the method: as §1

USP24 = USP24 (UniProt Q9UPU5)
Summary of the method: as §1

USP25 = molecular target: T3, USP25 (UniProt Q9UHP3)
T3 sequence (whole entry): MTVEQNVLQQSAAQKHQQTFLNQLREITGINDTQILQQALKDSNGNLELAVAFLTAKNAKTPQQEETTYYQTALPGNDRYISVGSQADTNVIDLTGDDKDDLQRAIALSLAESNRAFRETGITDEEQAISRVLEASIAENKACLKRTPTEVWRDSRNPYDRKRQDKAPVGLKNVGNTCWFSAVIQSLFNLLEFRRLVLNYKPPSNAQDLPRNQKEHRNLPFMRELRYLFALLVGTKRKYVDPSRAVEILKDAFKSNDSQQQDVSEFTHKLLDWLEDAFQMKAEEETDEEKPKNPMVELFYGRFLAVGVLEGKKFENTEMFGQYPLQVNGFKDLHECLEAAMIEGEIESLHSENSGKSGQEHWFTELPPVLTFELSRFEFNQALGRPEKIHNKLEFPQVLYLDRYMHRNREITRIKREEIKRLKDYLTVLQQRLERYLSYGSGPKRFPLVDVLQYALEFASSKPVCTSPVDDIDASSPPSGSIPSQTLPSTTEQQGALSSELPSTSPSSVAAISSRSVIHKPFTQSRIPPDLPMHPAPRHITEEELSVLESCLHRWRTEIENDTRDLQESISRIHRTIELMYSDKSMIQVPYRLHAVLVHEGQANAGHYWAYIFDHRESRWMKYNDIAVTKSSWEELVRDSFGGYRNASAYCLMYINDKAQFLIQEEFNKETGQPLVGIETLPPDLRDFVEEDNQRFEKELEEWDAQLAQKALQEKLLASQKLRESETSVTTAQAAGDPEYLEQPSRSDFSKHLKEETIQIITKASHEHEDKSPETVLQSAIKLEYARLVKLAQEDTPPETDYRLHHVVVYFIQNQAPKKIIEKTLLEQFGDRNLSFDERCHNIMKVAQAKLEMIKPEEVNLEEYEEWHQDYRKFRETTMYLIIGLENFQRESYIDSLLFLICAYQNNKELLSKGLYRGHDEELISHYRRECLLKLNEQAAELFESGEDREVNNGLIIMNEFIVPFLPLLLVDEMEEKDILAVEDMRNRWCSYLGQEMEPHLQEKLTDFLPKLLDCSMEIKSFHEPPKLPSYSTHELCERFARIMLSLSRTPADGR
Summary of the method: as §1

USP28 = molecular target: T4, USP28 (UniProt Q96RU2)
T4 sequence (whole entry): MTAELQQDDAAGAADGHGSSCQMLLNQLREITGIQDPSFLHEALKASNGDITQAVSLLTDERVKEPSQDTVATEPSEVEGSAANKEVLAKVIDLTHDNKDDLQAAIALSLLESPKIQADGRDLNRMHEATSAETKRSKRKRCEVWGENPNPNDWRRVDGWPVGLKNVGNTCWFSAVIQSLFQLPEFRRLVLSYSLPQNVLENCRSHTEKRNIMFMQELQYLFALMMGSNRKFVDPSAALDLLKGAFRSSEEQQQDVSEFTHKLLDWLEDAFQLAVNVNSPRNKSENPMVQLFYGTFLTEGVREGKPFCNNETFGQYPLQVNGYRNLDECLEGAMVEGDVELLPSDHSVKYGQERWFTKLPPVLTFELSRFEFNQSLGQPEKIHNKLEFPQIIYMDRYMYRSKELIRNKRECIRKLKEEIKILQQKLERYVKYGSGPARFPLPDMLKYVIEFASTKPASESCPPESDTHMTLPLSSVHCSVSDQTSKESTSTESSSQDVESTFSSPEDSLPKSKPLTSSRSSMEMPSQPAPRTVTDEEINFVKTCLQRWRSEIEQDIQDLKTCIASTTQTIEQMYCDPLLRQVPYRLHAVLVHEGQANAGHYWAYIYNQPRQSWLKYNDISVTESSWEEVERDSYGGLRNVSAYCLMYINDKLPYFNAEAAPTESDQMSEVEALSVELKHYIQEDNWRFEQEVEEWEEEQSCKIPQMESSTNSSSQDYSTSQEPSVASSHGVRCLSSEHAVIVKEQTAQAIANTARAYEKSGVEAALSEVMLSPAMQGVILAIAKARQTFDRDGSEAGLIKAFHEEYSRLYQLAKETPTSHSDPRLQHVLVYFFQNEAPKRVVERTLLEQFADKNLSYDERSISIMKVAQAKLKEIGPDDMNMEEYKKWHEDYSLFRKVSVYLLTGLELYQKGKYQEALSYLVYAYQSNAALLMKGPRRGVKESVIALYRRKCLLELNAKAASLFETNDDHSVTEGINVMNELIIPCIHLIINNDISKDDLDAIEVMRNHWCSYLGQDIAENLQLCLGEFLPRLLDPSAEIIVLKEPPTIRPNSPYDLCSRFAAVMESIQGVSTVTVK
Summary of the method: as §1

Measured: log2 ratio of Biotin-Ahx-Ub-VS probe labelling

Chain of USP24 (Q9UPU5 whole entry): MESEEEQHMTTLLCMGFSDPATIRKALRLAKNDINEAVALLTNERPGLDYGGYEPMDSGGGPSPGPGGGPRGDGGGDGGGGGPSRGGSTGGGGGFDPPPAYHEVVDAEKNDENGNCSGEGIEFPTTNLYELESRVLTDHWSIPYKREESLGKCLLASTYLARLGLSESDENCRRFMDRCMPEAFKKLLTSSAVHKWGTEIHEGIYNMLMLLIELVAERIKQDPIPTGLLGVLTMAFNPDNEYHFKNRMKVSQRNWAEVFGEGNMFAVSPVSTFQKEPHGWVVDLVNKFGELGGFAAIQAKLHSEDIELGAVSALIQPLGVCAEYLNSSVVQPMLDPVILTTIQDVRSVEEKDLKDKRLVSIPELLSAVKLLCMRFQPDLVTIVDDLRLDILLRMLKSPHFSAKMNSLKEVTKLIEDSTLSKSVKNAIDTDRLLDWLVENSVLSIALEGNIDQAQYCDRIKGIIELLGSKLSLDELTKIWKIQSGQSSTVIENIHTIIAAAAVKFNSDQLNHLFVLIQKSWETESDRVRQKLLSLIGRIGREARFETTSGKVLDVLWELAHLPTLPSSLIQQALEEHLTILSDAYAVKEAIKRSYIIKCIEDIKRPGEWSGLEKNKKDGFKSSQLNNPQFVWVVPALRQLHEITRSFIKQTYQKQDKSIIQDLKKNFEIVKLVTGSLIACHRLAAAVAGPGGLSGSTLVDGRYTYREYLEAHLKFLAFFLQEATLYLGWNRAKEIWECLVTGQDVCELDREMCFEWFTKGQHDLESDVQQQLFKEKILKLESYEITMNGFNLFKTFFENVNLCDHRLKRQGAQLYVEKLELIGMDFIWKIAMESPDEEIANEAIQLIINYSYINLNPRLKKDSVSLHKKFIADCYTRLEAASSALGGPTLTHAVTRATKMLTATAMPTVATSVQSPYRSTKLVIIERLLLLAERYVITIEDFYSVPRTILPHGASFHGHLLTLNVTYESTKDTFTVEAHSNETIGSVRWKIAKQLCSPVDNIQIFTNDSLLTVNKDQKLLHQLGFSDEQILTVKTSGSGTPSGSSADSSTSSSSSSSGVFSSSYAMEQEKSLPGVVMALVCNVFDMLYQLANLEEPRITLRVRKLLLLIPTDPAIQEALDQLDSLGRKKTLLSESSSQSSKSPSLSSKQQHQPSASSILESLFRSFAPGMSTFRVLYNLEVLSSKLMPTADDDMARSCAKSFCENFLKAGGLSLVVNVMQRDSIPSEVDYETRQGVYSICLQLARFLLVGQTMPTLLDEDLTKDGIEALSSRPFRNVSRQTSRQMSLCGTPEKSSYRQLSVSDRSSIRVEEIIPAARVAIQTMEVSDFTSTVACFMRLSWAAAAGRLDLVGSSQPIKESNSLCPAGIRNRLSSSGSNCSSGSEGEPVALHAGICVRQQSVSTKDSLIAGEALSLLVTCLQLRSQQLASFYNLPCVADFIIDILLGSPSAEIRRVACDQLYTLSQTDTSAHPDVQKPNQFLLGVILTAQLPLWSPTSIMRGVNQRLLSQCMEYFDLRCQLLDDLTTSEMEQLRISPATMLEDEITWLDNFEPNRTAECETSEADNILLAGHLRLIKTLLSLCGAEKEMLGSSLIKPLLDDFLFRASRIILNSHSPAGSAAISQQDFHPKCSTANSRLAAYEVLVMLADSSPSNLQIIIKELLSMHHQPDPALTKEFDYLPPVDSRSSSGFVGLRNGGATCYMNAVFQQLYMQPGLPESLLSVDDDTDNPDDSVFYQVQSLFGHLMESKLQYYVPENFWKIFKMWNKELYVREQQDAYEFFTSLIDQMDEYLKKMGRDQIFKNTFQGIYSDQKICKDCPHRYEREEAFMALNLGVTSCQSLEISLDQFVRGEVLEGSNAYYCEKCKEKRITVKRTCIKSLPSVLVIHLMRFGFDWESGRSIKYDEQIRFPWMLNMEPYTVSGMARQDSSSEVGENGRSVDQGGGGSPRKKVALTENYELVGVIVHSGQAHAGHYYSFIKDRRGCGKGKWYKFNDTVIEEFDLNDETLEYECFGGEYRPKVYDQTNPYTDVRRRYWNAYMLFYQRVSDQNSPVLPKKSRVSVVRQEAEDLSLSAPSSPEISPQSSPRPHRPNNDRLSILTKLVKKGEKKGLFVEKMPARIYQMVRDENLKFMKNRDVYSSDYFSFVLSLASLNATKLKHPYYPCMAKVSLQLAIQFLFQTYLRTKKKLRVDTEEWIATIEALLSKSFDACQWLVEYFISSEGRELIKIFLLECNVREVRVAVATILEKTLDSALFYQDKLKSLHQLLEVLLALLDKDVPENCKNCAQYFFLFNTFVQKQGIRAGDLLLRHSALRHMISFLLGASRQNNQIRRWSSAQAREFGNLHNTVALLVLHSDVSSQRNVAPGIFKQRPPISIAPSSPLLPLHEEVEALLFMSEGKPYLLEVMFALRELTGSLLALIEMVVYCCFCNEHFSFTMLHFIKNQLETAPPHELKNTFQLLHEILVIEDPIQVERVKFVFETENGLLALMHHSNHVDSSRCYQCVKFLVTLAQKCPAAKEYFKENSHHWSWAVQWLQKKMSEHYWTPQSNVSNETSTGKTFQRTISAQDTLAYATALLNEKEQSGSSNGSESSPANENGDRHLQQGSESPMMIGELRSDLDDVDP

O=C(CCl)NC1CCS(=O)(=O)c2ccccc21 (stereo not given)
inactive: USP19 -0.237 | USP22 -0.0769 | USP24 -0.183 | USP25 -0.461 | USP28 -0.943
